# Test results from the supplement of paper PMC6555819.
# Experiments:
# Assay in all cases: PBM binding z-score (relative to random genomic background probes); higher = stronger binding; sequences stand for … in GC…GCGATTGACAGCGTAGAATGAAGG
# [1] = test system: RARb homodimer (NR concentration 270 nM)
# How it was run: (§1)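 Each nuclear receptor dimer, without ligand, was incubated for 1 h on custom Agilent 4×180K protein-binding microarrays. Binding was detected with antibodies against each partner (one per run), and scanned fluorescence was regression-normalized. The binding z-scores are referenced to random human genomic background probes.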
# [2] = test system: RARg:RXRa (NR concentration 270 nM, RXRa partner concentration 90 nM)
# How it was run: as §1
# [3] = test system: RARg homodimer (NR concentration 270 nM)
# How it was run: as §1
# [4] = test system: RXRa DBDmut IVT, anti-RXR (DBD mutation: RXRa K156A/R161A, NR concentration 90 nM)
# How it was run: as §1
# [5] = test system: RXRa homodimer (NR concentration 180 nM)
# How it was run: as §1
# [6] = test system: THRa:RXRa (NR concentration 90 nM, RXRa partner concentration 90 nM)
# How it was run: as §1
# [7] = test system: THRa homodimer (NR concentration 90 nM)
# How it was run: as §1
# [8] = test system: VDR homodimer (NR concentration 270 nM)
# How it was run: as §1
Sequence,PBM binding z-score [1],PBM binding z-score [2],PBM binding z-score [3],PBM binding z-score [4],PBM binding z-score [5],PBM binding z-score [6],PBM binding z-score [7],PBM binding z-score [8]
GGAACGAGGGCATTCGAGTCGATAGCATGGCGAT,0.222,1.01,1.35,3.2,0.622,2.5,-0.885,1.87
CTCGAAAGGTCGTGCTCAGGGGAGTATACCAAAC,2.53,4.03,3.44,2.02,4,2.77,0.415,1.13
GGACCGAGGGCATTCGAGTTGATAGCATGGCGAT,0.78,1.2,1.14,2.61,0.753,3.46,-0.46,3.18
TCTCTTAGTTGATTAGGGCAACCGAAACAGCGGA,0.99,0.874,0.649,1.47,0.82,0.934,0.61,0.608
CCTAGTAGTTGACCATAAGGGCAACCGAAGCTCG,2.08,1.13,0.854,-0.02,0.613,1.81,1.16,0.728
CCCGCTAGGTCAATGGTCAGCTAAAGCAGCTCGC,3.03,3.62,4.76,1.28,2.37,2.27,0.886,-0.00101
CCTACTGGGCCATTCAGAGGTCAGTGATCATATG,3.78,4,2.75,0.291,2.29,2.18,0.651,1.13
GGAACGAGGGCATTCGAGTTGATAGTATGGCGAT,0.948,1.22,1.61,3.39,0.99,3.38,0.0512,3.37
CCTAGTTGGTCAGGAGGTCACCCACCGGATATGA,4.11,4.91,4.4,-0.0796,4.2,3.47,2.51,2.4
CGAACTAGGTCATTGACAGGGCAGTGAATAGTAA,2.93,5.12,4.41,2.54,2.89,2.64,0.623,1.08
ATCGAAAGGTCGACGAGGTGATTATACACCGTTT,2.78,4.21,3.9,1.34,4.35,3.58,0.498,1.54
CCGACTGGGGCATCAGGTTACCATAAGCCAGCCC,0.867,0.461,0.586,-0.734,0.214,0.994,0.484,-0.423
GCATGTAGATCAAGGTTAAGAAAGACTAAGCTAA,-0.0945,0.235,0.318,0.0216,0.645,1.26,-0.345,-0.573
TCATATAGGTAAAGGTGAAAGTAGAACGATATGA,1.35,1.71,1.43,0.637,2.2,1.36,-0.513,-0.148
CCTACTGGGCCAAAAAGGTCATTCATGCCGATAA,4.58,5.14,5.18,0.771,6.01,3.24,0.431,3.01
ACTAGCAGGCCAAGCGTCACTCAAGATTAGTCCG,-0.0548,-0.358,0.0982,-0.131,-0.281,-0.489,-0.737,-1.26
ATCTCTATGTAAAAGTTCAGTGAATCCCGAGGAT,2.26,1.61,1.8,1.05,1.11,0.505,0.00559,1.6
TAGCCTAGGTCATGGGCCAGTATACCACGCGAAC,2.71,4.27,4.78,0.316,3.57,2.93,1.3,0.506
ATCTCTAGGTTAAGTTCAGTGAAAGATCGATAGA,2.18,2.18,2.54,2.12,1.41,1.99,1.4,3.19
GAGACAGGGTCAAGGCCAGAGTACGCGTATTGAT,3.45,5.32,5.34,1.95,6.25,3.52,1.06,1.98
TCATATAGCTAATACAGGTGAAAGTCGGCATCTA,-0.00242,0.298,0.338,1.09,0.758,0.42,-0.541,-0.107
ATCTCTAGGTAAAAGTTCATTGAATCCCGAGGAT,2.65,2.61,2.06,1.89,2.82,1.87,0.281,3.33
TGAATGAGGTTAATGATCAGGGAACGTGGCGTCG,0.436,1.4,1.07,0.589,1.67,1.97,0.6,0.544
ATATGTAGTTTAGCTGGGGTCATTCAGACTAGGC,3.66,3.73,2.48,2.23,5.23,4.49,3.19,5.03
GCTACTAGGTCAACTGATGGTCAGCTAAAGCTCG,3.31,5.27,5.19,1.63,3.06,2.9,0.994,0.21
CTCGAAAGGGCGGTTGAGGTGAGTATACGGATAA,0.872,0.317,0.636,0.039,-0.0679,4.21,1.28,0.0137
CATACAGGCTCAGCTAGGCCAGAGTAGGGACGGC,-0.642,-0.268,0.0433,-0.877,-0.366,-0.349,-0.416,-0.751
ATATGTAGGTGACATCCGGGTCATTCAGGCTATG,2.79,3.31,1.95,0.715,3.03,3.53,2.11,2.66
ATCGAAAGGTCGAAGGTGAGTAAACCCACCCGAA,2.45,4.43,3.92,1.23,4.9,2.15,0.0401,1.17
